Source: PubChem
Only some compounds are listed: those with a hit (about 12% of all), similar ones and a draw of the others.
Cycloheximide cs: counter-screen for Shiga toxin inhibitors: cycloheximide protein synthesis inhibition. max response, %. cell reporter, cycloheximide protein synthesis inhibition counterscreen. 300,000 tested, 12% active; in the data active = max response mostly above about 13%, no sharp cut-off; inactive = mostly below about 14%; note: read at 38.3 µM for the half of the compounds with a filed dose; 0% is about no effect
Shiga toxin inh: Shiga toxin inhibition; inhibition, % at 38.7 µM; 290,000 tested, 9.2% active; AID 2315; Vero cells, Shiga toxin protein synthesis inhibition reporter; in the data active = inhibition mostly above about 28%, no sharp cut-off; inactive = mostly below about 43%; note: 0% is about no effect
Marburg entry inh: Marburg virus entry inhibition; Marburg virus pseudotyped entry inhibition, cell reporter; Potency, µM (highest dose often 37.8 µM), inactives show top-dose activity change, negative = inhibition, actives largely listed as inhibitors; 300,000 tested, 1.8% active; calls by dose curve; tested in HEK293 cells; note: potency is the fitted concentration of half-maximal effect; % is set by controls: 0 for no effect and ±100 for the full control effect
LASV entry inh: blocks Lassa virus binding to or entry into cells; Lassa virus pseudotype entry inhibition, cell reporter; Potency, µM (series often up to 37.9 µM), for inactives: at the highest dose activity change, negative = inhibition, most hits filed as inhibitors; 300,000 tested, 1.2% active; AID 540256; calls by dose curve; tested in HEK293 cells; note: potency is the fitted concentration of half-maximal effect; % is set by controls: 0 for no effect and ±100 for the full control effect; nearly all actives have a fitted effect of over 50% in size
An asterisk follows results filed as active; u = inconclusive; x = no result given; + = active, no number; [ ] = another dose, or the depositor's remark.

SMILES	Cycloheximide cs	Shiga toxin inh	Marburg entry inh	LASV entry inh
Oc1c(C(Nc2ccccn2)c2cccnc2)cc(Cl)c2cccnc12 (stereo not drawn)	-1.6	16.7	u	u
CC(=O)Nc1ccc(C(=O)OCC(=O)c2ccc(F)cc2)cc1	25.1*	33.6*	-15.9%	-6.1%
CN(C)/C=N/c1ncc(C(=O)OC(C)(C)C)s1	30.5*	69.0*	29.1%[46.1 µM]	23.3%
O=C(c1ccc([N+](=O)[O-])cc1[N+](=O)[O-])n1cnc2ccccc21	-1.9	10.7	x	x
Cc1ccc(NC2=NCC(=O)N2C2CCCC2)cc1C	0.9	10.5	-4.5%[46.1 µM]	24.5%
COc1ccc(NC(=O)N(Cc2cc3cc(OC)c(OC)cc3[nH]c2=O)CC2CCCO2)cc1 (stereo not drawn)	11.7*	14.4	x	x
COc1ccc(Cl)cc1C(=O)NNC(=O)CSc1nncn1C	x	x	16.3%[46.1 µM]	13.8%[46.1 µM]
COc1ccc(NC(=O)Cn2cnc3ccc(S(=O)(=O)N4CCC(C)CC4)cc3c2=O)cc1OC	x	x	-26.8%[46.1 µM]	-21.8%[46.1 µM]
O=C(COc1ccc(Cl)cc1Cl)NC(=S)Nc1ccccc1C(=O)O	22.6*	34.8*	x	x
COc1ccc(C2C(C(=O)Nc3ccc4c(c3)OCCO4)c3ccccc3C(=O)N2C)cc1 (stereo not drawn)	7.9	2.3	-20.2%	2.3%
Cc1ccc(Nc2c(-c3c[nH]c4ccccc34)nc3cc(C)ccn23)cc1	x	x	13.1%[46.1 µM]	u
COc1cnc(-c2ccccn2)nc1Oc1ccc(F)cc1F	32.5*	40.2	u	-8.9%[46.1 µM]
COc1ccc2nc(-c3ccc(Cl)cc3)cc(C(=O)O)c2c1	11.4	60.4	x	x
CCOc1ccc(NC(=O)CSc2oc(-c3ccc(F)cc3)nc2S(=O)(=O)c2ccc(C)cc2)cc1	x	x	-6.0%[46.1 µM]	-17.0%[46.1 µM]
Cc1cc(C)c(C)c(S(=O)(=O)N2CCNCC2)c1C	3.8	18.9	u	-6.5%
CCc1ccccc1NC(=O)N1CCCC(CCC(=O)N(C)CCc2ccccn2)C1 (stereo not drawn)	-1.4	-3.3	x	x
O=C(O)CSc1nc2ccccc2nc1Cc1ccccc1F	5.0	15.1	18.4%[46.1 µM]	2.1%[46.1 µM]
COc1ccccc1NC(=O)C(=O)N/N=C/c1cccs1	38.4*	99.0*	u	-1.2%
C[C@H](N)c1nnc(SCC(=O)N(C)C)o1	16.8*	17.4	-0.4%	1.5%
CCN(Cc1nc(-c2cccc(Cl)c2)no1)CC1CCCO1 (stereo not drawn)	13.2*	24.5	0.6%[46.1 µM]	1.9%
CSCCC(NC(=O)OC(C)(C)C)C(=O)Oc1ccc2c(=O)c(-c3ccc4c(c3)OCCO4)coc2c1 (stereo not drawn)	36.3*	83.3*	u	u
C/C(=N/NC(=O)CNC(=O)c1cccs1)c1ccco1	-2.9	50.7*	-17.1%	2.4%
NC(=O)CN1CCN(c2nc(-c3ccc(F)cc3)cs2)CC1	2.3	15.6	12.7%	9.7%
O=C(COc1ccccc1)Nc1ccc2oc(=O)ccc2c1	23.0*	51.9*	-1.2%[46.1 µM]	11.4%[46.1 µM]
COc1ccc([C@H]2[C@H]3C=CC[C@@H](C)[C@@H]3C(=O)N2Cc2ccccc2)cc1Cl	-6.5	-2.2	x	x
SMILES	Cycloheximide cs	Shiga toxin inh	Marburg entry inh	LASV entry inh
COc1cccc(CN2CC(C(=O)NCCCCc3ccccn3)CCC2=O)c1 (stereo not drawn)	1.8	-2.9	-0.8%	0.6%
CCCCN=C1NN=C(c2cc3ccccc3o2)CS1	41.1*	53.5*	5.4%[46.1 µM]	14.0%
O=C(CSc1nccn1-c1ccccc1)c1ccc(Cl)cc1	29.5*	82.7*	u	8.8%
CCOc1ccc(N2Cc3ccccc3C2)cc1	39.3*	116.0	u	-0.7%
O=C(CN1C(=O)C2C3C=CC(C3)C2C1=O)OCC(=O)c1ccccc1 (stereo not drawn)	21.0*	37.4*	u	6.0%
Cc1ccc(C(=O)N/C(=C\c2cccs2)C(=O)NCC2CCCO2)cc1C (stereo not drawn)	-1.0	6.7	-4.2%	3.6%
CCCCCCNC(=O)N[C@@H](Cc1ccc(O)cc1)C(=O)NCCC[C@H]1CN2C(=NC[C@H]2C)N1CC1CCC1	10.8	39.6*	x	x
Cc1cc(C)cc(-n2ncc3c2CCCC3NC(=O)C2CCC2)c1 (stereo not drawn)	10.2	2.7	x	x
CC(=O)CCc1ccc(Oc2nc(-c3cccnc3)nc3ccccc23)cc1	1.0	-6.3	u	-26.1%[46.1 µM]
Oc1ccc(/C=C/c2cc(O)cc(O)c2)cc1	25.6*	20.3*	3.16µM*	7.3µM*
COc1cccc(NS(=O)(=O)c2c(C)n(C)c(=O)n(C)c2=O)c1	-2.7	-1.7	x	x
O=C(N/N=C/c1ccc[nH]1)c1ccc(Cl)cc1	34.0*	39.4*	-19.2%	u
Cc1c(C)c(C)c(CO/N=C/c2cccs2)c(C)c1C	-1.8	-6.6	u	-2.1%
Cn1c(-c2ccc(F)cc2)cnc1NCc1cccc(F)c1	18.5	44.7	-2.8%[46.1 µM]	1.7%
CC(C)=CC(=O)Oc1ccc(C(=O)N(C)c2ccccc2I)cc1	-2.3	18.2	x	x
S=C(NCCc1ccc(Cl)cc1)NC1CCCC1	44.4*	70.8*	x	x
CS(=O)(=O)N1N=C(c2ccc(Br)cc2)CC1c1ccc2c(c1)OCO2 (stereo not drawn)	44.5*	82.8*	u	u
Cc1ccc(C(=O)CSc2n[nH]c(-c3ccco3)n2)cc1C	-1.9	14.0	-13.5%	-8.1%
COC(=O)[C@]1(C=C2c3ccccc3C[C@H](OC)[C@@H]2C)[C@@H]2CC=C[C@@H]21	x	x	-7.8%[14.2 µM]	x
O=C(N[C@@H](Cc1ccccc1)C(=O)O)c1ccncc1	-1.4	-15.6	x	x
Cc1ccc(-c2ccc(=O)n(CCC(=O)NCCc3ccccc3)n2)cc1	x	x	x	2.9%[46.1 µM]
COC(=O)c1ccc(/C=C/c2ccc3cccc(OC(C)=O)c3n2)cc1	56.8*	117.0*	u	u
CCOc1ccc(C(=O)O/N=C(\N)c2ccc([N+](=O)[O-])cc2)cc1OCC	-4.3	-11.5	-7.0%	-15.6%
O=C(c1ccccc1)c1nn(-c2ccccc2)c(=O)cc1C(F)(F)F	17.0*	26.6	u	u
Cc1oc(-c2ccc(Cl)cc2)nc1Cn1c(=O)cc(-c2ccccc2)c2c(C)nn(C)c21	x	x	x	6.3%[46.1 µM]
SMILES	Cycloheximide cs	Shiga toxin inh	Marburg entry inh	LASV entry inh
CCOC(=O)C1CCN(C(=O)CNC(=O)c2nn(-c3ccc(OC)cc3)c(=O)c3ccccc23)CC1	27.4*	27.6	u	x
Cc1oc2cc3oc(=O)c(CCC(=O)NCCCN4CCOCC4)c(C)c3cc2c1C	+	26.5	x	x
O=c1[nH]c(=S)n(C2CC2)c(O)c1/C=N/Nc1cccc2ccccc12	25.2*	72.4*	-0.8%	-3.2%
COc1ccc(-n2nc(C(=O)NCC(=O)N3CCN(C)CC3)c3ccccc3c2=O)cc1	2.4	-3.3	-1.0%[46.1 µM]	x
CC(=O)N1CCN(c2ccc(S(C)(=O)=O)cc2[N+](=O)[O-])CC1	5.7	9.2	5.6%	4.3%
CCS(=O)(=O)N1N=C(c2cccc(NS(C)(=O)=O)c2)CC1c1ccc(C)cc1 (stereo not drawn)	27.5*	31.1	-0.9%[46.1 µM]	-6.6%
COC(=O)c1ccc(NC(=O)C(=O)N2CCCC2)cc1	38.1	76.0*	14.6%	20.9%
